Test results taken from PubChem BioAssay (NCI).
Where “and” joins values, the source holds several entries; their conditions need not be identical. Identical values can stand only once. Compounds without any hit were thinned out: in the full panel of roughly 83,000, 20% have a hit.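 Cell lines were cultured in 96-well plates, exposed to a single compound concentration, and assessed for percent growth 48 hours later.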 Calls of active or inactive are those of the source. How the source made its calls: active means growth percent below 10; inactive means the rest.

Columns and labels:
Assay in all cases: NCI-60 one-dose screen, 48 h (100 = growth as untreated, 0 = no growth, -100 = all killed)
Conditions in all cases: 10 µM unless noted
[1] = system: NCI-H23 lung
[2] = system: NCI-H226 lung
[3] = system: NCI-H322M lung
[4] = system: HOP-62 NSCLC
[5] = system: NCI-H460 lung
[6] = system: HOP-92 NSCLC
[7] = system: NCI-H522 lung
[8] = system: A549/ATCC NSCLC
[9] = system: 786-0 renal
[10] = system: COLO 205 colon
[11] = system: DU-145 prostate
[12] = system: K-562 leukemia
[13] = system: MALME-3M melanoma
[14] = system: MDA-MB-231 breast
[15] = system: RXF 393 renal
[16] = system: SF-268 CNS
[17] = system: SF-295 CNS
[18] = system: SF-539 CNS
[19] = system: UACC-257 melanoma
[20] = system: M14 melanoma

SMILES | growth [1] | growth [2] | growth [3] | growth [4] | growth [5] | growth [6] | growth [7] | growth [8] | growth [9] | growth [10] | growth [11] | growth [12] | growth [13] | growth [14] | growth [15] | growth [16] | growth [17] | growth [18] | growth [19] | growth [20]
Clc1ccc(Nc2nc(Nc3ccc(Cl)cc3)nc(Nc3ccc(-c4cc(-c5cccc(Cl)c5)on4)cc3)n2)cc1 | 88.1% (inactive) | 99.9% (inactive) | 85.2% (inactive) | 115% (inactive) | 96.1% (inactive) | 60.4% (inactive) | 88.5% (inactive) | 91.3% (inactive) | 94.6% (inactive) | 90.9% (inactive) | 110% (inactive) | 85.9% (inactive) | 128% (inactive) | 81.3% (inactive) | 39.3% (inactive) | 87.7% (inactive) | 102% (inactive) | 102% (inactive) | 108% (inactive) | 94.8% (inactive)
COc1ccc(/C=C/C(=O)c2cc3c(N)c(C(=O)Nc4ccccc4)sc3nc2C)cc1 | 28.8% (inactive) | 42.7% (inactive) | 35.9% (inactive) | 32.9% (inactive) | -1.05% (active) | 40.6% (inactive) | -17.9% (active) | 16.8% (inactive) | 20.2% (inactive) | -17.4% (active) | 10.9% (inactive) | 14.7% (inactive) | 58.1% (inactive) | 13.3% (inactive) | -19.2% (active) | 22.6% (inactive) | 11.6% (inactive) | -27.3% (active) | 69.5% (inactive) | 6.3% (active)
COc1ccc(CCNC(=O)COc2cc3c(Nc4ccc(F)c(Cl)c4)ncnc3cc2OC)cc1OC | 92.5% (inactive) | 98.5% (inactive) | 27.3% (inactive) | 95.7% (inactive) | 95.7% (inactive) | 87.9% (inactive) | 70.2% (inactive) | 84.8% (inactive) | 89.4% (inactive) | 102% (inactive) | 58% (inactive) | 112% (inactive) | 86.9% (inactive) | 94.4% (inactive) | 96% (inactive) | 85.7% (inactive) | 98.1% (inactive) | 103% (inactive) | 110% (inactive) | 101% (inactive)
NC(N)=NC(N)=NCCCc1ccco1 | 105% (inactive) | 111% (inactive) | 105% (inactive) | 101% (inactive) | 108% (inactive) | 95.4% (inactive) | 93.6% (inactive) | 102% (inactive) | 112% (inactive) | 111% (inactive) | 115% (inactive) | 96.8% (inactive) | 96.4% (inactive) | 107% (inactive) | 114% (inactive) | 94.1% (inactive) | 93.9% (inactive) | 103% (inactive) | 99.8% (inactive) | 111% (inactive)
COc1ccc(/C=C2/C(=O)N=C3N2NC(c2ccccc2)=CN3c2ccccc2)cc1 | 86.4% (inactive) | 93.2% (inactive) | 103% (inactive) | 105% (inactive) | 106% (inactive) | 102% (inactive) | 101% (inactive) | 104% (inactive) | 98.6% (inactive) | 121% (inactive) | 114% (inactive) | 108% (inactive) | 102% (inactive) | 107% (inactive) | 89.7% (inactive) | 98.5% (inactive) | 103% (inactive) | 94.8% (inactive) | 108% (inactive) | 98.3% (inactive)
O=C(CCN1CCOCC1)Nc1cccc(-n2cc(-c3ccncc3)c(-c3ccc(Cl)c(O)c3)n2)c1 | 51.7% (inactive) | 71% (inactive) | 60.4% (inactive) | 28% (inactive) | 17.8% (inactive) | 23.7% (inactive) | 5.83% (active) | 35.8% (inactive) | 11.7% (inactive) | 0.424% (active) | 13% (inactive) | 20.2% (inactive) | 66.3% (inactive) | 55.4% (inactive) | 22.2% (inactive) | 37% (inactive) | 6.52% (active) | -19.7% (active) | 66.2% (inactive) | 5.06% (active)
O=C(Nc1cc(C(F)(F)F)cc(C(F)(F)F)c1)c1cc(Cl)ccc1O | -25.2% (active) and -11.5% (active) | -27.9% (active) | -3.01% (active) and 1.1% (active) | -27.3% (active) and -3.41% (active) | 0.0882% (active) and 2.21% (active) | -19.6% (active) and -14.1% (active) | -45.5% (active) and -23% (active) | -7.9% (active) and 5.51% (active) | -41.1% (active) and -48.8% (active) | -83.1% (active) and -64.5% (active) | 14.4% (inactive) and 5.91% (active) | 2.85% (active) and 5.08% (active) | -38.3% (active) and -37.1% (active) | -11.4% (active) and -22.8% (active) | -40% (active) and -5.38% (active) | 11.7% (inactive) and -7.95% (active) | -63.1% (active) and -66.9% (active) | -31% (active) and -18% (active) | -52.7% (active) and -18.1% (active) | -6.08% (active) and -32.7% (active)
Cc1ccc(-c2nc3nc(-c4ccccc4)nc(N4CCCNCC4)c3o2)cc1 | 19.4% (inactive) | 88.9% (inactive) | -6.9% (active) | -27.1% (active) | -57.7% (active) | -33.5% (active) | -69.6% (active) | -66.5% (active) | -97.1% (active) | -86.9% (active) | -25.5% (active) | -76.4% (active) | -85.5% (active) | -86.9% (active) | -73.2% (active) | -26.3% (active) | -87.3% (active) | -88.5% (active) | 4.04% (active) | -93.9% (active)
CCOC(=O)c1cnn(-c2ccc(S(N)(=O)=O)cc2)c1N | 95.5% (inactive) | 92% (inactive) | 99.8% (inactive) | 95.9% (inactive) | 104% (inactive) | 105% (inactive) | 96.2% (inactive) | 103% (inactive) | 95.6% (inactive) | 140% (inactive) | 132% (inactive) | 87.7% (inactive) | 104% (inactive) | 111% (inactive) | 95.9% (inactive) | 161% (inactive) | 110% (inactive) | 101% (inactive) | 96.1% (inactive) | 98.9% (inactive)
NC(=O)c1c(NC(=O)/C=C/c2cccs2)sc2c1CCC(=O)C2 | 17.4% (inactive) | 68.5% (inactive) | 101% (inactive) | 87.3% (inactive) | 58% (inactive) | 42.4% (inactive) | -4.08% (active) | 74.9% (inactive) | 70.2% (inactive) | 55.5% (inactive) | 81.6% (inactive) | 14.3% (inactive) | 75.1% (inactive) | 24.6% (inactive) | 26.9% (inactive) | 22.5% (inactive) | 80.9% (inactive) | 16.3% (inactive) | 70.7% (inactive) | 24.8% (inactive)
Cc1cc2nc(C(Cl)Cl)nc(-c3ccc(Cl)cc3)n2n1 | -19.9% (active) | 67% (inactive) | -32.5% (active) | -8.28% (active) | -49.4% (active) | 16.1% (inactive) | 3.6% (active) | 0.301% (active) | 45% (inactive) | -37.2% (active) | -3.35% (active) | 12.2% (inactive) | -16.5% (active) | -2.03% (active) | -74.4% (active) | 7.03% (active) | 2.71% (active) | 3.16% (active) | 30.9% (inactive) | -20.3% (active)
Cn1ccnc1CN1CCSC(C(=O)Nc2ccccc2)C1 (stereo not given) | 101% (inactive) | 87.1% (inactive) | 88.7% (inactive) | 81.5% (inactive) | 94.8% (inactive) | 88.7% (inactive) | 85.6% (inactive) | 83.8% (inactive) | 98% (inactive) | 112% (inactive) | 100% (inactive) | 92.1% (inactive) | 96.6% (inactive) | 104% (inactive) | 94.2% (inactive) | 95.1% (inactive) | 92.9% (inactive) | 96% (inactive) | 79.6% (inactive) | 98.1% (inactive)
CCOC(=O)c1c(-c2ccc(C)cc2)c(C#N)c(=O)n(-c2cccc(C(F)(F)F)c2)c1N | 98.6% (inactive) | 100% (inactive) | 103% (inactive) | 99.8% (inactive) | 104% (inactive) | 90.9% (inactive) | 94.6% (inactive) | 101% (inactive) | 102% (inactive) | 106% (inactive) | 108% (inactive) | 97.8% (inactive) | 99.4% (inactive) | 97.9% (inactive) | 101% (inactive) | 97% (inactive) | 100% (inactive) | 97.2% (inactive) | 101% (inactive) | 106% (inactive)
Nc1ccc(-c2ccc(N)c(Br)c2)cc1Br | 53.9% (inactive) | 56.9% (inactive) | 77.3% (inactive) | 55.4% (inactive) | 44.3% (inactive) | 41.8% (inactive) | 57% (inactive) | 42.2% (inactive) | 52.9% (inactive) | 82.6% (inactive) | 68.1% (inactive) | 22.4% (inactive) | 55.4% (inactive) | 51.8% (inactive) | 57.5% (inactive) | 44.3% (inactive) | 62.8% (inactive) | 29.5% (inactive) | 78.1% (inactive) | 26.9% (inactive)
Cc1ccc(C(=O)c2ccc(CC(=O)N=Nc3c(O)[nH]c4ccc(OC(F)(F)F)cc34)n2C)cc1 | 90% (inactive) | 91% (inactive) | 96.7% (inactive) | 93.3% (inactive) | 103% (inactive) | 116% (inactive) | 85.6% (inactive) | 86% (inactive) | 101% (inactive) | 110% (inactive) | 102% (inactive) | 92.5% (inactive) | 126% (inactive) | 92.4% (inactive) | 104% (inactive) | 93.2% (inactive) | 101% (inactive) | 102% (inactive) | 102% (inactive) | 97.6% (inactive)
